From article PMC4242493, “Sequence specificity incompletely defines the genome-wide occupancy of Myc” come the findings set out here.

The full ranking holds about 33,000 sequences; the median of “normalized occupancy” is about 0.075, and the highest 2% start at about 0.095. Many of the other results were omitted from the sample, so the highest values are more common in it than they were.

The target of this experiment is MaxL homodimer (Homo sapiens, UniProt P61244 1-160). Description: universal protein-binding microarray (PBM); PBS-based mixture, 10 nM His-tagged protein dimer, 2% milk, 200 ng/uL BSA, 50 ng/uL salmon testes DNA, 0.02% TX-100; detection with Alexa 488 anti-His antibody;; high values mean tight binding. To be noted: protein: recombinant; tags: C-terminal His-tag (pET21a); chain copies: 2; dsDNA, one strand shown. The method, boiled down: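 His-tagged protein dimer at 10 nM was incubated on Agilent 4 x 44 K arrays with the 'all 10-mer' universal design. Bound protein was tagged with 10 ng/μL fluorophore-conjugated anti-His antibody, and arrays were scanned on a GenePix 4400A. Binding occupancy for each 8-mer is its fluorescence intensity normalised to the highest-ranked 8-mer's intensity.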
Sequence of MaxL homodimer (P61244 whole entry): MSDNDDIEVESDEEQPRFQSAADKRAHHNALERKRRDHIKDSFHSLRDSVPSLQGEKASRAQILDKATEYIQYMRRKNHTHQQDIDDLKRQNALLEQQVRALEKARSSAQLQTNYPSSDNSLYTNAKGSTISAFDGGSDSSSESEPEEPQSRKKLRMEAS
In the case of CAGTTATA, the binding signal is 0.0794 normalized occupancy.

Take AACGTCCG: the binding signal came out at 0.0721 normalized occupancy.

Take ACAACGTG: the binding signal amounted to 0.149 normalized occupancy.

In the case of AGGCATGC, the binding signal was determined as 0.1 normalized occupancy.

Regarding ATAACGTA, the binding signal was determined as 0.0784 normalized occupancy.

Regarding AACACATT, the binding signal amounted to 0.0903 normalized occupancy.

Consider GATGCCCC, for which the binding signal is 0.0764 normalized occupancy.

For the sequence ACGTGCTA, the binding signal amounted to 0.109 normalized occupancy.

With CCAATTCG, the binding signal was 0.0738 normalized occupancy.

Regarding CATGAGTA, the binding signal is 0.0969 normalized occupancy.

Turning to TGAGATAA, the binding signal is 0.0797 normalized occupancy.

With ATGTGCGC, the binding signal turned out to be 0.0928 normalized occupancy.

Consider GTGCACTA, for which the binding signal came out at 0.0769 normalized occupancy.

GACACTTA: the binding signal is 0.0771 normalized occupancy.

Consider AACATGGA, for which the binding signal came out at 0.0836 normalized occupancy.

Consider ATGATGTG, for which the binding signal was found to be 0.088 normalized occupancy.

Take CATTGGCG: the binding signal was 0.0762 normalized occupancy.

With AGCACATG, the binding signal is 0.187 normalized occupancy.

For the sequence AAGCACGA, the binding signal stood at 0.0867 normalized occupancy.

For CAATAACA, the binding signal was determined as 0.0785 normalized occupancy.

As to CATCCACG, the binding signal came out at 0.108 normalized occupancy.

As to ACGCCACG, the binding signal amounted to 0.0993 normalized occupancy.

For the sequence ACCGCATA, the binding signal was found to be 0.0828 normalized occupancy.

Turning to ATGTACGA, the binding signal came out at 0.0873 normalized occupancy.

As to CAACCGTC, the binding signal was determined as 0.075 normalized occupancy.

For ATGTGAAT, the binding signal came out at 0.0967 normalized occupancy.

Consider GGCTAGCA, for which the binding signal is 0.0747 normalized occupancy.

With ATTTACGC, the binding signal stood at 0.0786 normalized occupancy.

Regarding ATCGTGCG, the binding signal was determined as 0.0851 normalized occupancy.

Take CAAGGGAA: the binding signal was determined as 0.0781 normalized occupancy.

With ACTCGTCA, the binding signal came to 0.0793 normalized occupancy.

Consider CTTCCCCA, for which the binding signal came out at 0.0787 normalized occupancy.

Consider ACCACGGT, for which the binding signal was 0.0803 normalized occupancy.

With GACATGTA, the binding signal turned out to be 0.0884 normalized occupancy.

Take AGCGTGAG: the binding signal came out at 0.091 normalized occupancy.

Take GACGGCGA: the binding signal amounted to 0.0752 normalized occupancy.

Turning to ATCGTGTC, the binding signal stood at 0.0864 normalized occupancy.

Regarding GCTCGTGA, the binding signal was 0.0843 normalized occupancy.

Turning to ATGATGGC, the binding signal worked out at 0.0855 normalized occupancy.

TACATGAA: the binding signal was 0.0793 normalized occupancy.

With CATGCGTC, the binding signal was determined as 0.113 normalized occupancy.

On to CACATGCA, for which the binding signal turned out to be 0.138 normalized occupancy.

In the case of ACGCGTTC, the binding signal turned out to be 0.0785 normalized occupancy.

With CAGGCATC, the binding signal is 0.0725 normalized occupancy.

On to CGCATGGC, for which the binding signal worked out at 0.127 normalized occupancy.

On to ACAAGGCT, for which the binding signal came to 0.0781 normalized occupancy.

Take AGCTGTTA: the binding signal was determined as 0.0759 normalized occupancy.

On to CCACGCGG, for which the binding signal is 0.32 normalized occupancy.

For CAACGTAC, the binding signal worked out at 0.0758 normalized occupancy.

In the case of GCAATCAC, the binding signal was found to be 0.0763 normalized occupancy.

On to GGGTGGAC, for which the binding signal was determined as 0.0796 normalized occupancy.

As for GCACCAGC, the binding signal turned out to be 0.0755 normalized occupancy.

Take CTTCATGC: the binding signal was determined as 0.0794 normalized occupancy.

As for AGGGAGCA, the binding signal came out at 0.0728 normalized occupancy.

In the case of AAGCATGA, the binding signal was found to be 0.101 normalized occupancy.

With ACGTGTCC, the binding signal amounted to 0.0932 normalized occupancy.

Consider GGGGGCAC, for which the binding signal amounted to 0.0775 normalized occupancy.

Consider GGTGCGGA, for which the binding signal was determined as 0.0762 normalized occupancy.

Consider AAACATGA, for which the binding signal came out at 0.0907 normalized occupancy.

With ACAAAGGG, the binding signal stood at 0.0742 normalized occupancy.

In the case of TCGTGAGA, the binding signal amounted to 0.0809 normalized occupancy.

For the sequence CTCATGTA, the binding signal worked out at 0.0936 normalized occupancy.

With CGCGCACA, the binding signal came to 0.0822 normalized occupancy.

On to CCTAAGGA, for which the binding signal stood at 0.0757 normalized occupancy.

Take CTCATGCC: the binding signal stood at 0.0954 normalized occupancy.

Consider AGCGTTGG, for which the binding signal is 0.0764 normalized occupancy.

Take CCATGCAC: the binding signal worked out at 0.0969 normalized occupancy.

CGATTGCA: the binding signal is 0.0745 normalized occupancy.

Consider AATTCACA, for which the binding signal stood at 0.0775 normalized occupancy.

For AGCCATGC, the binding signal came out at 0.0996 normalized occupancy.

Consider AACGCAAG, for which the binding signal turned out to be 0.073 normalized occupancy.

Consider ATCTCGTG, for which the binding signal stood at 0.0991 normalized occupancy.

Consider TAGCATCA, for which the binding signal was 0.0821 normalized occupancy.

For the sequence AATAGTGC, the binding signal worked out at 0.0733 normalized occupancy.

As to TACGTGGA, the binding signal amounted to 0.0878 normalized occupancy.

ATACCACA: the binding signal was 0.089 normalized occupancy.

For the sequence ACAGCGAG, the binding signal was 0.0728 normalized occupancy.

For AAAAAGCA, the binding signal came out at 0.078 normalized occupancy.

Regarding ACGCCACT, the binding signal is 0.0784 normalized occupancy.

With TACATGGA, the binding signal came to 0.0848 normalized occupancy.

Take AGCACGTC: the binding signal was determined as 0.081 normalized occupancy.

As for ATTGATAA, the binding signal stood at 0.0774 normalized occupancy.

Take ACCTCATG: the binding signal is 0.113 normalized occupancy.

With CAAATGAC, the binding signal worked out at 0.0825 normalized occupancy.

Turning to CCTAGAAC, the binding signal worked out at 0.0744 normalized occupancy.

Regarding ATGTGGAC, the binding signal was 0.0955 normalized occupancy.

For the sequence CGTGGTAG, the binding signal was found to be 0.089 normalized occupancy.

Take CAGTAATA: the binding signal was found to be 0.0775 normalized occupancy.

For the sequence ACTATAAC, the binding signal stood at 0.0847 normalized occupancy.

For AACGCGTA, the binding signal came to 0.0792 normalized occupancy.

With AAAGTGGT, the binding signal was 0.0721 normalized occupancy.

As for ATGTGTGC, the binding signal came to 0.0957 normalized occupancy.

On to CCGTCATC, for which the binding signal was 0.0727 normalized occupancy.

Regarding GCCACGCA, the binding signal was 0.0915 normalized occupancy.

On to AACGTGTC, for which the binding signal was determined as 0.101 normalized occupancy.

As to CGCGTGGC, the binding signal is 0.154 normalized occupancy.

Take CGAAAATC: the binding signal came to 0.0726 normalized occupancy.

Take ACACATTC: the binding signal is 0.0866 normalized occupancy.

Regarding TTCATAAA, the binding signal worked out at 0.0768 normalized occupancy.

Turning to GTATGCGA, the binding signal is 0.0727 normalized occupancy.

Regarding CCACATCA, the binding signal stood at 0.0798 normalized occupancy.

In the case of ACACGATA, the binding signal was 0.0824 normalized occupancy.

Take CACACGTG: the binding signal was 0.553 normalized occupancy.

For ACTTCGGG, the binding signal was 0.0726 normalized occupancy.

As for GTATGGAA, the binding signal came out at 0.0836 normalized occupancy.

For CCTTGCGA, the binding signal is 0.0752 normalized occupancy.

Take ACGTGCAC: the binding signal came to 0.113 normalized occupancy.

Take GACGACGA: the binding signal is 0.0747 normalized occupancy.

Consider TATGCGCA, for which the binding signal amounted to 0.0804 normalized occupancy.

On to AAACTCAT, for which the binding signal is 0.0797 normalized occupancy.

For the sequence ACACCAGT, the binding signal is 0.0764 normalized occupancy.

GACGCTAC: the binding signal came out at 0.0742 normalized occupancy.

For ATGCTCCA, the binding signal was 0.0829 normalized occupancy.

For the sequence ATGGCACA, the binding signal is 0.0786 normalized occupancy.

As to GAGCACAC, the binding signal was found to be 0.0956 normalized occupancy.

For the sequence CATTAAGA, the binding signal came to 0.0765 normalized occupancy.

Take TCATATGA: the binding signal is 0.0914 normalized occupancy.

With ACGCCTGC, the binding signal was determined as 0.0743 normalized occupancy.

On to AAACGTAG, for which the binding signal worked out at 0.0771 normalized occupancy.

For the sequence GCACGTTA, the binding signal was found to be 0.104 normalized occupancy.

As for GTATGCCA, the binding signal was 0.0806 normalized occupancy.

As to CATGTGAG, the binding signal was 0.128 normalized occupancy.

For CACGACAC, the binding signal is 0.0789 normalized occupancy.

Regarding AAGGTGCT, the binding signal amounted to 0.0733 normalized occupancy.

In the case of ATGAGCGG, the binding signal came out at 0.0799 normalized occupancy.

Consider CACAGCAA, for which the binding signal was determined as 0.0762 normalized occupancy.

As for ACGCGCCT, the binding signal worked out at 0.0828 normalized occupancy.

Regarding AAATGGGT, the binding signal is 0.0763 normalized occupancy.

CAAGCGCG: the binding signal is 0.0759 normalized occupancy.

Consider AACTAATT, for which the binding signal was found to be 0.0744 normalized occupancy.

Take AACCCATT: the binding signal amounted to 0.0783 normalized occupancy.

In the case of AACGGTTG, the binding signal stood at 0.0768 normalized occupancy.

Turning to GGAAGAGA, the binding signal was 0.0767 normalized occupancy.

For the sequence TGACTCAA, the binding signal amounted to 0.0763 normalized occupancy.

Turning to TCGTGGCA, the binding signal turned out to be 0.0869 normalized occupancy.

Turning to GGAGACAA, the binding signal was 0.0754 normalized occupancy.

For CCATGAGG, the binding signal was found to be 0.112 normalized occupancy.

Consider GATGCTGA, for which the binding signal is 0.0746 normalized occupancy.

As to ATAGTGAA, the binding signal was 0.0751 normalized occupancy.

For the sequence GCACGCAC, the binding signal is 0.0902 normalized occupancy.

As to ATCATGCG, the binding signal was 0.105 normalized occupancy.

Turning to CATGTCTC, the binding signal was 0.0933 normalized occupancy.

For CTGCTCCC, the binding signal turned out to be 0.0741 normalized occupancy.

As for ACCTGTAA, the binding signal is 0.0823 normalized occupancy.

For the sequence AGCATGAA, the binding signal came out at 0.0874 normalized occupancy.

Consider CCATGTTA, for which the binding signal came out at 0.0847 normalized occupancy.

On to AATGCAAC, for which the binding signal came out at 0.0776 normalized occupancy.

In the case of AGCTGACA, the binding signal is 0.0754 normalized occupancy.

Consider CGCGGGAC, for which the binding signal is 0.0733 normalized occupancy.

Consider GCGGGTCA, for which the binding signal was 0.0811 normalized occupancy.

Turning to TCATGCAA, the binding signal came to 0.0829 normalized occupancy.

Regarding GGCATGGA, the binding signal was 0.0929 normalized occupancy.

For the sequence CAACGCGC, the binding signal came out at 0.0787 normalized occupancy.

For the sequence ACACGCTA, the binding signal amounted to 0.0915 normalized occupancy.

Consider AGGAATTG, for which the binding signal was determined as 0.0797 normalized occupancy.

With ATCGCATA, the binding signal stood at 0.082 normalized occupancy.

Take ACGCGTGA: the binding signal is 0.114 normalized occupancy.

For the sequence ATTGGCGC, the binding signal stood at 0.0745 normalized occupancy.

Regarding CCACACCA, the binding signal came out at 0.0899 normalized occupancy.

With AGTATGTG, the binding signal was found to be 0.081 normalized occupancy.

For the sequence AGATTGGA, the binding signal was 0.0757 normalized occupancy.

Regarding CATGGAGG, the binding signal is 0.0891 normalized occupancy.

Turning to CGCTGACA, the binding signal came to 0.0773 normalized occupancy.

As for AGGCGCGC, the binding signal was 0.0762 normalized occupancy.

On to ATCCAGAG, for which the binding signal stood at 0.0719 normalized occupancy.

Consider ATGTGTCC, for which the binding signal turned out to be 0.0851 normalized occupancy.

Turning to CCACGCCC, the binding signal was 0.0948 normalized occupancy.

As for CGGAGGTA, the binding signal turned out to be 0.0743 normalized occupancy.

For AAGCATAG, the binding signal is 0.0734 normalized occupancy.

With CACACCCA, the binding signal was found to be 0.0877 normalized occupancy.

In the case of ACGTGGCA, the binding signal was 0.106 normalized occupancy.

Regarding ATCACGGC, the binding signal was 0.0739 normalized occupancy.

Consider ACGGCGTC, for which the binding signal was found to be 0.0722 normalized occupancy.

Take AACATCTC: the binding signal came out at 0.0748 normalized occupancy.

As for GCGTGATA, the binding signal is 0.1 normalized occupancy.
